The panel holds about 83,000 compounds, 20% with a hit somewhere; the sample as a whole holds those more often.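 Negative percent growth values reflect cell death: -40 means 40% of the cells present at the start died, and -100 means all died.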 A number with no mark means an inactive call. Calls of active or inactive are those of the source. Rule for the calls: active = growth percent below 10; inactive = the rest.
What was measured:
Assay in all cases: NCI-60 one-dose screen, 48 h (100 = growth as untreated, 0 = no growth, -100 = all killed)
Conditions in all cases: 10 µM unless noted
[1] = test system: HCT-15 colon
[2] = test system: HT29 colon
[3] = test system: SNB-75 CNS
[4] = test system: SNB-19 CNS
[5] = test system: U251 CNS
[6] = test system: PC-3 prostate
[7] = test system: SK-MEL-5 melanoma
[8] = test system: UACC-62 melanoma
[9] = test system: LOX IMVI melanoma
[10] = test system: SK-MEL-28 melanoma

| Structure (SMILES) | growth [1] | growth [2] | growth [3] | growth [4] | growth [5] | growth [6] | growth [7] | growth [8] | growth [9] | growth [10] |
| --- | --- | --- | --- | --- | --- | --- | --- | --- | --- | --- |
| COc1cc(C(=O)c2c(N)ncn2-c2ccccc2)cc(OC)c1OC | 82.6% | 93.7% | 90.7% | 89.6% | 95% | 78.5% | 89.5% | 70.3% | 91.9% | 91.7% |
| CCCCCCCCn1ccc2cc(NC(=O)Cn3cc(CN4CCN(CC)CC4)nn3)ccc21 | 22.5% | -26.4% (active) | 87.5% | 61.4% | 5.79% (active) | 82.6% | 78.1% | -78.2% (active) | -74.5% (active) | 80.5% |
| COc1ccc(NC(=O)c2ccc(C(=O)Nc3ccc(OC)cc3OC)cc2)c(OC)c1 | 81.4% | 90% | -39.3% (active) | 50.9% | 46.3% | 75.9% | 96.7% | 73.8% | 71.8% | 101% |
| COc1ccc(-c2oc(=O)ccc2-c2cc(OC)c(OC)c(OC)c2)cc1O | 27.1% | 3.93% (active) | -1.81% (active) | 22.9% | 22.7% | 38.1% | 12.1% | 21.1% | 44.4% | 39.3% |
| OC(c1ccccc1)(c1ccccc1)c1ccccc1-c1ccccc1 | 90.7% | 73.4% | 94.1% | 94% | 92.8% | 86% | 96.4% | 79.2% | 87.2% | 109% |
| O=C1CCCc2nc3sc4c(=O)n(-c5ccccc5Cl)nnc4c3cc21 | 84.3% | 77.5% | 114% | 93% | 88.5% | 83.6% | 87.9% | 90.6% | 102% | 109% |
| Cc1cscc(C)c1=S | 9.4% (active) | 19.5% | 108% | 100% | 80% | 77% | 90.2% | 90% | 70.4% | 120% |
| CCOC(=O)c1c(-c2ccccc2)n2c(=O)cc(C)c3c(O)c(O)cc1c32 | 28.8% | 70.9% | 63.6% | 65.6% | 48.8% | 41.7% | 41.9% | 69.4% | 43% | 76% |
| CCN1C(=O)N(CC)C2C1NN=c1s/c(=C\c3ccccc3Br)c(=O)n12 (stereo not given) | 8.51% (active) | 4.72% (active) | 10.1% | 26.8% | 5.61% (active) | 23.2% | -17.6% (active) | 24.5% | 16.3% | 57.4% |
| S=c1[nH]c2cc(Cl)ccc2o1 | 98.6% | 105% | 111% | 102% | 104% | 88% | 99% | 96.6% | 103% | 114% |
| O=C1/C(=C/c2ccccc2)CN(C(=O)c2cccnc2)C/C1=C\c1ccccc1 | -5.39% (active) | -34% (active) | 81.6% | 6.39% (active) | -23.8% (active) | -17.6% (active) | -39.1% (active) | -46.2% (active) | -84% (active) | -9.39% (active) |
| COc1cc(Nc2c3ccc(Cl)cc3nc3ccc(OC)cc23)c2ncccc2c1 | 23.8% | 38.1% | 70.1% | 66.6% | 31.5% | 38% | 33% | 36.4% | 29.3% | 50% |
| Cn1cc(-c2ccc3cc(-c4ccc(CC(=O)Nc5cc(C(C)(C)C)on5)cc4)cnc3c2)cn1 | 10.9% | 38.8% | 28.4% | 34.7% | 2.41% (active) | 21.1% | 26.7% | 10.8% | 30.4% | 29.1% |
| N=C(N)c1ccc(-c2ccc(-c3ccc(F)cc3)s2)s1 | -74.2% (active) | -76.1% (active) | 81% | -57.5% (active) | -89.7% (active) | -24.2% (active) | 77.6% | -67.9% (active) | -67.2% (active) | 83.5% |
| COC(=O)c1ccc2c(c1)c1c(C)c3ccncc3c(C)c1n2C | 18.6% | 12.4% | 22% | 29% | 20.9% | 31.8% | 14.5% | 3.04% (active) | 4.81% (active) | 35.4% |
| Cn1cc(-c2nonc2-c2c[nH]c3ccccc23)c2ccccc21 | 16.6% | 5.85% (active) | -18.2% (active) | 12.8% | 12.4% | 20.7% | 21.2% | 8.21% (active) | 23.5% | 41.6% |
| Fc1ccc(CNc2c3ccccc3nc3ccccc23)cc1 | 17.6% | 16.1% | 42.1% | 32.4% | 25.9% | 26.9% | 42.5% | 50.2% | 9.43% (active) | 68.2% |
| COc1cc(C#Cc2ccc(=O)oc2C#Cc2ccccc2)cc(OC)c1OC | 61.4% | 43.4% | 77.1% | 92.9% | 83.8% | 86.2% | 56.7% | 80.3% | -61% (active) | 23.1% |
| Cc1ccc(-c2nc(C(Cl)Cl)nc3cc(C)nn23)cc1 | -2.36% (active) | 3.2% (active) | -11.5% (active) | 25.1% | 4.27% (active) | 44.9% | 44.8% | 59.5% | 52% | 38.4% |
| CC(=O)c1cc(-c2ccccc2N)n(-c2ccc3c(c2)OCO3)c1C | 13.4% | 6.88% (active) | 22.8% | 18.6% | 14.7% | 30.1% | 2.46% (active) | 25.3% | 35.1% | 52.4% |
| O=C(Nc1ccccc1O)c1ccccc1Nc1ccnc(C(F)(F)F)c1 | 104% | 124% | 90.7% | 107% | 102% | 94.4% | 70.7% | 57.7% | 89.3% | 117% |
| CN1CCN(Cc2ccc(NC(=O)c3cncc(C#Cc4cnn5ccccc45)c3)cc2C(F)(F)F)CC1 | 0.133% (active) | 4.53% (active) | 13.6% | 5.8% (active) | 7.18% (active) | -4.22% (active) | 14.9% | 13.8% | -39.6% (active) | 25% |
| CCn1cc(C(=O)NN=C2CCCCCC2)c(=O)c2ccc(C)nc21 | 86.2% | 99.7% | 76.2% | 88.5% | 94.6% | 82.7% | 87.1% | 73.2% | 95% | 93.8% |
| Cn1c(O)c(C(/C=C/c2ccccc2)=Nc2ccccc2N)c(=O)n(C)c1=O | 91.5% | 72.1% | 90.7% | 101% | 101% | 77.7% | 75.4% | 76.1% | 90.3% | 120% |
| CN1CCN(c2ccc(NC(=O)c3cncnc3Nc3ccc4c(ccn4Cc4cccc(F)c4)c3)cc2)CC1 | -6.2% (active) | -39.8% (active) | 67.4% | 77.7% | 6.24% (active) | 66.2% | 59.6% | 54.3% | -80.9% (active) | -85.2% (active) |
| C[Se]C(=O)CC1=C2C=C(F)C=CC2/C(=C\c2ccc(S(C)=O)cc2)C1C (stereo not given) | 15% | 13.8% | -25.5% (active) | -22.7% (active) | -36.3% (active) | 20.4% | -87.7% (active) | 30.9% | -68.4% (active) | 4.39% (active) |
| COc1ccc(NC(=O)c2sc3nc(C)c(C(O)c4ccccc4)cc3c2N)cc1 (stereo not given) | 24.9% | 13.1% | 20.3% | 28.6% | 17.8% | 23.4% | 23.2% | 26.2% | 55.1% | 57% |

Reference: PubChem BioAssay (NCI)
